# Measured values: PubChem BioAssay
# A number with no mark means an inactive call. For some of these results: Entries with a potency or affinity are not part of this list. The source made the active and inactive calls. Unless noted, no rule for the calls is given here.
# Columns and labels:
# [1] = antimalarial activity against Dd2 strain (AID 2302;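 active = growth inhibition above 50% at the single 2 µM test dose, taken to imply half-maximal potency below 2 µM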;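 also: 0% = DMSO untreated growth and 100% = chloroquine plus artemisinin killed control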); settings: P. falciparum Dd2 in RBCs, LDH growth readout, 72 h; at 2 µM; active compounds read high
# [2] = human hepatoma cell viability loss – ATP luminescence, cytotoxicity control for P. falciparum antimalarial project, primary screen (AID 2303;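 active = inhibition above 50%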;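 also: 0% = DMSO wells and 100% = digitonin-killed cells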); settings: HepG2 viability, 24-48 h, at 10 µM, active compounds read high
# [3] = target: L-lactate dehydrogenase (Plasmodium falciparum (isolate CDC / Honduras)) (UniProt Q27743); assay: PfLDH activity inhibition – cell lysate, 3D7 strain, counter-screen for P. falciparum growth inhibition project (AID 2304);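 also: 0% = vehicle and 100% = reference inhibitor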; settings: P. falciparum 3D7 crude extract, LDH APAD/NBT absorbance; at 2 µM; active compounds read high
# [4] = inhibition of 3D7 malaria parasite growth – strain 3D7 (AID 2306);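 also: 0% = DMSO wells and 100% = chloroquine plus artemisinin control wells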; settings: P. falciparum 3D7 erythrocytic growth, LDH absorbance, 72 h; at 2 µM; active compounds read high
# [5] = target: Calcium-dependent protein kinase 1 (Plasmodium falciparum (isolate 3D7)) (UniProt P62344); assay: PfCDPK1 kinase inhibitors, biochemical, TCAMS library (AID 1159585; cut-off not given, nearly all actives have IC50 up to about 0.98 µM;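 also: inhibitors leave more ATP so luminescence rises with inhibition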); settings: recombinant PfCDPK1, Kinase-Glo ATP depletion luminescence
# [6] = target: Plasmodium falciparum protein kinase 6 (PK6, PF3D7_1337100) (UniProt Q8IDW1); assay: PfPK6 kinase inhibitors, biochemical, TCAMS library (AID 1159586); settings: recombinant PfPK6, Kinase-Glo ATP depletion luminescence
# [7] = target: Protein kinase 7 (PK7), Plasmodium falciparum 3D7 (PF3D7_0213400) (UniProt Q7YTF7); assay: inhibition of Plasmodium PK7 catalytic activity – biochemical, TCAMS antimalarial set, Kinase-Glo luminescence (AID 1159587); settings: recombinant PfPK7, Kinase-Glo ATP depletion luminescence
# [8] = target: Calcium-dependent protein kinase 4 (Plasmodium falciparum (isolate 3D7)) (UniProt Q8IBS5); assay: PfCDPK4 kinase inhibitors, biochemical, TCAMS library (AID 1159588; cut-off not given, nearly all actives have IC50 up to about 0.91 µM); settings: recombinant PfCDPK4, Kinase-Glo ATP depletion luminescence
# Chain of Calcium-dependent protein kinase 4 (Plasmodium falciparum (isolate 3D7)) (Q8IBS5 whole entry, looked up): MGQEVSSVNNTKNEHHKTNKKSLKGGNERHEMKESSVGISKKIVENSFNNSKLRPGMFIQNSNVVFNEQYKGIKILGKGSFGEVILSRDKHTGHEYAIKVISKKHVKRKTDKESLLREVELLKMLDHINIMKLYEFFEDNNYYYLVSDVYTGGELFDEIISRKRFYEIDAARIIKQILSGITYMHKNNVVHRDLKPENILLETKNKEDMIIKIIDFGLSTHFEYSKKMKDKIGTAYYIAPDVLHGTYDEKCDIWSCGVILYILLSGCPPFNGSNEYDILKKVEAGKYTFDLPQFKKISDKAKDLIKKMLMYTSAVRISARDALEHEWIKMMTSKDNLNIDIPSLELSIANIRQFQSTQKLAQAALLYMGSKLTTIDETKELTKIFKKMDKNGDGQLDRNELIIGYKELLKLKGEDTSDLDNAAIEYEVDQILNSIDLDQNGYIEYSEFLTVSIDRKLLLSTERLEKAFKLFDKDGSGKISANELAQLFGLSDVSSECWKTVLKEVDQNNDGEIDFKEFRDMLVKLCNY
# Chain of Plasmodium falciparum protein kinase 6 (PK6, PF3D7_1337100) (Q8IDW1 1-305): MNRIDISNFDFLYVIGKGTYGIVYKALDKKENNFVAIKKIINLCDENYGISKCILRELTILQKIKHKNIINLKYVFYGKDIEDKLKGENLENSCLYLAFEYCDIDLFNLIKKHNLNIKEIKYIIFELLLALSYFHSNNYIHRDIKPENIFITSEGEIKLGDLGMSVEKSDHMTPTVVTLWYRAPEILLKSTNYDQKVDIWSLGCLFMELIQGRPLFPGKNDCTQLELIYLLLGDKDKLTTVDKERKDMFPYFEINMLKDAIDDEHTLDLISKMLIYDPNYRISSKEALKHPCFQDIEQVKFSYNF
# Chain of L-lactate dehydrogenase (Plasmodium falciparum (isolate CDC / Honduras)) (Q27743 whole entry, looked up): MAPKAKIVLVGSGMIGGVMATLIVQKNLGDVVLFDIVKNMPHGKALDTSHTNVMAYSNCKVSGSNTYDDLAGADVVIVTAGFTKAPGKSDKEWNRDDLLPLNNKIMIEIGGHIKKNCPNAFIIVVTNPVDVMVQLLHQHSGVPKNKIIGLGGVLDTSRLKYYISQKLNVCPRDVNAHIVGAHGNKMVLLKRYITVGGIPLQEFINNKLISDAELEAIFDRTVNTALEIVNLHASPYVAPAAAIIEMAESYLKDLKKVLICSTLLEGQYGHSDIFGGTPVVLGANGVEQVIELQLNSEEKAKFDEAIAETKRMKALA
# Chain of Protein kinase 7 (PK7), Plasmodium falciparum 3D7 (PF3D7_0213400) (Q7YTF7 1-343): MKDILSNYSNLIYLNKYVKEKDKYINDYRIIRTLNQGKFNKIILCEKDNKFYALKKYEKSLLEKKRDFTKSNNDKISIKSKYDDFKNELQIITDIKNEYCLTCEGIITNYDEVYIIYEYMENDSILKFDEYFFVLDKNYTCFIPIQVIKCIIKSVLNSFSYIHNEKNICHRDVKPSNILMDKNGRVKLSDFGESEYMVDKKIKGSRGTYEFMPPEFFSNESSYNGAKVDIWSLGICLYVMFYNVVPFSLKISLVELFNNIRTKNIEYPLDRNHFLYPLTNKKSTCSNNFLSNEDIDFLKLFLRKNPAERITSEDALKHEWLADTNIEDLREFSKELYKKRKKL
# Chain of Calcium-dependent protein kinase 1 (Plasmodium falciparum (isolate 3D7)) (P62344 whole entry, looked up): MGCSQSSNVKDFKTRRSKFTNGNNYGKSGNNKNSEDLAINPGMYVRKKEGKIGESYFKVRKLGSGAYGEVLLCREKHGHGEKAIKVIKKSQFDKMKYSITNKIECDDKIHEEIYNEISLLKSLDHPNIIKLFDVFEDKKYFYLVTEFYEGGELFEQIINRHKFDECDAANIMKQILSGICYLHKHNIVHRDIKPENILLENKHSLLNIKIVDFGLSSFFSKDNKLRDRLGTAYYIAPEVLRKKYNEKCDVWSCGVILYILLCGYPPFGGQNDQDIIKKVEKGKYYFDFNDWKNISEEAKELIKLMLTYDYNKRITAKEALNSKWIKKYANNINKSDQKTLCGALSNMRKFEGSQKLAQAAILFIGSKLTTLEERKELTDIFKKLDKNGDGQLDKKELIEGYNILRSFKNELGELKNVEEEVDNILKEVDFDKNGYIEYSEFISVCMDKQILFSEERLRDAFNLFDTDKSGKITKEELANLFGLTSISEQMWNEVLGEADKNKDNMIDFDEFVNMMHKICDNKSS
Compound,growth inhibition [1],inhibition [2],inhibition [3] [%],growth inhibition [4],outcome [5],outcome [6],outcome [7],outcome [8]
Cc1[nH]c(C)c(-c2ccc(-c3cc(C(F)(F)F)cc(C(F)(F)F)c3)nc2)c(=O)c1Br,96% (active),18%,0,98% (active),inactive,inactive,inactive,inactive
O=C(Nc1ccc(N2CCCN(Cc3cccc(F)c3)CC2)cc1)c1ccc(F)cc1,95% (active),0%,3,96% (active),inactive,inactive,inactive,inactive
Cc1cccc2[nH]c(-c3ccc(-c4ccc(NC(=O)Nc5ccc(Cl)c(Cl)c5)cc4)s3)nc12,101% (active),100% (active),0,101% (active),inactive,inactive,inactive,inactive
Cc1cc(N(C)CCCN(C)C)nc(Nc2ccc(Br)cc2)n1,84% (active),4%,1,100% (active),inactive,inactive,inactive,inactive
CCOC(=O)c1cc(C(=O)NCCCCN2CCC(c3cn(C)c4ccccc34)CC2)ccc1-c1ccc(C(F)(F)F)cc1,6%,25%,-3,91% (active),inactive,inactive,inactive,inactive
Cn1ncc2c3c(CCN4CCC(NCc5ccc6c(c5)NC(=O)CO6)CC4)c(Cl)cnc3ccc21,92% (active),18%,-2,101% (active),inactive,inactive,inactive,inactive
O=S(=O)(c1ccccc1OC(F)(F)F)C1C[C@H]2CC[C@@H](C1)N2S(=O)(=O)c1cccc(C(F)(F)F)c1 (stereo partly drawn),99% (active),5%,2,99% (active),inactive,inactive,inactive,inactive
Cc1ccc2nc(-c3ccc(C=CC(=O)NC4CCN(Cc5ccccc5)CC4)cc3)[nH]c2c1,92% (active),9%,-1,101% (active),inactive,inactive,inactive,inactive
CC(CCc1ccccc1)NCC(O)c1ccc2c3c(cccc13)C(=O)N2C (stereo not drawn),57% (active),37%,-2,99% (active),inactive,inactive,inactive,inactive
CCN(CC)CC(O)c1cc(-c2ccc(OC)cc2)nc2cc(Cl)ccc12 (stereo not drawn),98% (active),12%,-10,99% (active),inactive,inactive,inactive,inactive
O=C1CC(C(=O)O)CC(=O)N1,88% (active),-3%,6,94% (active),inactive,inactive,inactive,inactive
CN1CCC(NCc2ccc(-c3ccc(S(=O)(=O)NCc4ccccc4)cc3)cc2)CC1,51% (active),40%,2,99% (active),inactive,inactive,inactive,inactive
O=C(C=CC(=O)N1CCCCC1)NCc1ccccc1,-3%,6%,-2,100% (active),inactive,inactive,inactive,inactive
CCOc1ccc(NC(C)=O)c(O)c1,0%,6%,-1,96% (active),inactive,inactive,inactive,inactive
COc1ccccc1CCNc1nc(C)cc(NCCC(=O)Nc2ccccc2)n1,24%,7%,0,101% (active),inactive,inactive,inactive,inactive
CCN1CCN(c2cc(C)c3cc(NC(=O)c4ccc(OC)c([N+](=O)[O-])c4)ccc3n2)CC1,93% (active),25%,0,100% (active),inactive,inactive,inactive,inactive
CCn1c(-c2nonc2N)nc2cnc(Oc3cccc(NC(=O)c4ccc(OCCN5CCCC5)cc4)c3)cc21,1%,25%,2,92% (active),inactive,inactive,inactive,inactive
CCc1ccnc2c(N3CCCC3=O)cc(C(=O)N[C@@H](Cc3ccccc3)[C@H](O)CNC3CCOCC3)cc12,98% (active),2%,4,99% (active),inactive,inactive,inactive,inactive
COc1cc(NC(=O)Nc2ccnc3ccccc23)cc(OC)c1,34%,11%,-6,98% (active),inactive,inactive,inactive,inactive
CCCC(=O)NC(NC(=S)Nc1ccc([N+](=O)[O-])cc1)C(Cl)(Cl)Cl (stereo not drawn),14%,10%,4,93% (active),inactive,inactive,inactive,inactive
CC(C)C[C@H](NC(=O)c1ccc(OCCN2CCOCC2)cc1)C(=O)N[C@H](/C=N/N(C)C(=O)c1ccccc1)CCc1ccccc1,72% (active),8%,1,91% (active),inactive,inactive,inactive,inactive

Compound,growth inhibition [1],inhibition [2],inhibition [3] [%],growth inhibition [4],outcome [5],outcome [6],outcome [7],outcome [8]
O=C(Nc1cccc(-c2ccc(-c3nc4ccc(F)cc4[nH]3)cc2)c1)c1ccoc1,6%,39%,-7,85% (active),inactive,inactive,inactive,inactive
CCCCc1cc(NCC)nc(Nc2ccc(OC)cc2)n1,32%,30%,-4,85% (active),inactive,inactive,inactive,inactive
OCc1ccc(-c2cncc(Nc3cccc(Cl)c3)c2)cc1,100% (active),4%,-3,95% (active),inactive,inactive,inactive,inactive
Cn1nccc1C(=O)NCCNCc1ccc(-c2ccc(-c3nc4ccc(C(F)(F)F)cc4[nH]3)s2)cc1,99% (active),48%,-5,101% (active),inactive,inactive,inactive,inactive
CC(=O)Nc1ccc(NC(=O)c2cc(-c3ccc(C)cc3O)n[nH]2)cc1,78% (active),-3%,-6,101% (active),inactive,inactive,inactive,inactive
COc1ccc2nccc([C@@H](O)CN3CCC(NCCc4c[nH]c5ccccc45)CC3)c2c1,77% (active),0%,-7,98% (active),inactive,inactive,inactive,inactive
Nc1nc(N)c2c(ccc3c2ccn3Cc2cc3c(cc2Cl)OCO3)n1,94% (active),58% (active),-5,95% (active),inactive,inactive,inactive,inactive
CN1CCC(OC(=O)c2cc3cc(-c4ccccc4)ccc3n2S(=O)(=O)c2ccccc2)CC1,10%,31%,-5,88% (active),inactive,inactive,inactive,inactive
Cc1c(CC(=O)N(C)C2CCN(CCCCCNC(=O)/C=C/c3ccc(Cl)c(Cl)c3)CC2)sc2ccc(Cl)cc12,9%,93% (active),3,95% (active),inactive,inactive,inactive,inactive
COc1cc(C)cc(CN2CCC(Cc3ccccc3)CC2)c1O,94% (active),35%,0,97% (active),inactive,inactive,inactive,inactive
CC(C)CCNCc1c(O)ccc2ccccc12,51% (active),9%,2,95% (active),inactive,inactive,inactive,inactive
CCOc1ccccc1CNc1nccc(NCc2ccc(Cl)cc2Cl)n1,58% (active),26%,-3,83% (active),inactive,inactive,inactive,inactive
O=S(=O)(NCCN1CCCC1)c1ccc(-c2cccc(CNCc3ccc(F)cc3)c2)cc1F,36%,43%,-1,97% (active),inactive,inactive,inactive,inactive
COc1ccc(NC(=O)Nc2cc(C)nc3cccnc23)cc1Cn1ccnc1,41%,12%,-3,100% (active),inactive,inactive,inactive,inactive
Cc1ccc(OCCCON2C(N)=NC(N)=NC2(C)C)cc1C,94% (active),57% (active),0,96% (active),inactive,inactive,inactive,inactive
COc1ccc(CNCc2ccccc2)cc1-c1ccc(S(=O)(=O)NCCN2CCCC2)s1,62% (active),32%,0,101% (active),inactive,inactive,inactive,inactive
Cc1c(S(=O)(=O)Nc2cccc(CCN3CCCCC3CCN3CCCC3)c2)sc2ccc(Cl)cc12 (stereo not drawn),10%,22%,0,93% (active),inactive,inactive,inactive,inactive
C[C@H](Nc1c(Nc2ccc3[nH]ccc3c2)c(=O)c1=O)C1CCCCC1,11%,7%,6,96% (active),inactive,inactive,inactive,inactive
CCCCCC(=O)N1CCOC(CCN2CCC(c3ccccc3)CC2)(c2ccc(Cl)c(Cl)c2)C1 (stereo not drawn),51% (active),17%,1,89% (active),inactive,inactive,inactive,inactive
COc1cc(NC(=O)N2CCOC(CCN3CCC4(CCc5ccccc54)CC3)(c3ccc(Cl)c(Cl)c3)C2)cc(OC)c1OC (stereo not drawn),67% (active),17%,-4,94% (active),inactive,inactive,inactive,inactive
